Screening data deposited in PubChem BioAssay by several laboratories.
Shown are actives, neighbours in structure and some others; about 2.7% of the full set was active somewhere.
SENP8 block-1 – human SENP8 protease inhibitors, primary screen, biochemical, fluorescence, Nedd8 protein substrate, uHTS; Sentrin-specific protease 8 (Homo sapiens), Q96LD8; recombinant SENP8; inhibition, % at 20 µM; 360,000 tested, 0.64% active; AID 602440, 2012; in the data active = inhibition mostly above about 40%, no sharp cut-off; inactive = mostly below about 27%
Target sequence (Q96LD8 whole entry, looked up): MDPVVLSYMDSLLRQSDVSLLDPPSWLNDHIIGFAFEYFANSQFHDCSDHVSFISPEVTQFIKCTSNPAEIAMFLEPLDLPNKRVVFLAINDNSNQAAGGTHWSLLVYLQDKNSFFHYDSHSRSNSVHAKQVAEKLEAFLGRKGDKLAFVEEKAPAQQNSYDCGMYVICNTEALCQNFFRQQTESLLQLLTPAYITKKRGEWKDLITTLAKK
SENP7 block – SENP7 protease inhibitors, primary screen, biochemical, luminescence, uHTS. Sentrin-specific protease 7 (Homo sapiens), Q9BQF6. recombinant SENP7, Z-RLRGG-aminoluciferin luminescence, 40 min. inhibition, % at 5 µM. 330,000 tested, 1.5% active;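 active = inhibition above about 50% at the single test dose, limit read from the data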
Target sequence (Q9BQF6 706-1050 limits assumed): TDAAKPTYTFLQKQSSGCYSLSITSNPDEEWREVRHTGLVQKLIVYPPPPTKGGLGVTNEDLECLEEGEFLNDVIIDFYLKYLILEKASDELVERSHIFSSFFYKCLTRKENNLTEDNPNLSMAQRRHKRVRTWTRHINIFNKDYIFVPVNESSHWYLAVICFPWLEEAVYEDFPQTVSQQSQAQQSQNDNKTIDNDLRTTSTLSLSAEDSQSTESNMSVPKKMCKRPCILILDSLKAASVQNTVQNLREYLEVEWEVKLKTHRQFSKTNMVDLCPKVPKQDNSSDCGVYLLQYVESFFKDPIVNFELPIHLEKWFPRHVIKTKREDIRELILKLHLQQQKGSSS
SENP8 block-2 – SENP8 protease inhibitors, primary screen, biochemical, luminescence | Sentrin-specific protease 8 (Homo sapiens), Q96LD8 | purified SENP8, Z-RLRGG-aminoluciferin cleavage | inhibition, % at 10 µM | 330,000 tested, 1.2% active | AID 2540, 2010; in the data active = inhibition above about 50%
SENP6 block – SENP6 protease inhibitors, primary screen, biochemical, luminescence, uHTS. Sentrin-specific protease 6 (Homo sapiens), Q9GZR1. Recombinant SENP6 catalytic domain, aminoluciferin luminescence. inhibition, % at 10 µM. AID 2599, 2010. 330,000 tested, 1.8% active;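 active = inhibition above about 50% at the single tested dose, limit read from the data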
HSP90 inh – HSP90 inhibitors, primary screen, cell lysate, luminescence; Heat shock protein HSP 90 (rabbit reticulocyte lysate; luciferase refolding); Rabbit reticulocyte lysate, luciferase refolding luminescence, 3 h; inhibition, % at 5.6 µM; 290,000 tested, 0.91% active; AID 1789, 2009;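 active = inhibition above the screen-wide mean plus 3 SD, computed separately per campaign, cut at about 16% in these data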;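 note: inhibitors lower the luminescence because luciferase stays unfolded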
SENP8 conf – SENP8 protease inhibitors, retest, confirmation, biochemical, luminescence, single concentration; shares compounds with SENP7 block; Recombinant SENP8, Z-RLRGG-aminoluciferin luminescence, 60 min; inhibition, % at 12.5 µM; 6,200 tested, 40% active; AID 488912, 2010;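 active = mean inhibition across replicates above about 50%, limit read from the data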
SENP6 conf – SENP6 protease inhibitors, confirmation, biochemical, luminescence, single concentration | shares compounds with SENP7 block | recombinant SENP6, Z-RLRGG-aminoluciferin luminescence | inhibition, % at 12.5 µM | 6,200 tested, 58% active
SENP7 conf – SENP7 protease inhibitors, retest, confirmation, biochemical, luminescence, single concentration; shares compounds with SENP7 block; recombinant SENP7, Z-RLRGG-aminoluciferin luminescence, 40 min; inhibition, % at 12.5 µM; 6,200 tested, 69% active; AID 488917, 2010
Casp3 select – caspase-3 protease inhibitors, confirmation, selectivity assay for SENP inhibitor project, biochemical, single concentration; shares compounds with SENP7 block; purified caspase-3, Z-DEVD-aminoluciferin luminescence, 60 min; inhibition, % at 12.5 µM; 6,200 tested, 60% active;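 active = mean inhibition above about 50%, limit read from the data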
SENP luc ctr – luminescence interference (SENP counter-screen); shares compounds with SENP7 block; Pre-incubated SENP8/Z-RLRGG-aminoluciferin, luciferase luminescence interference; inhibition, % at 12.5 µM; 6,200 tested, 39% active; AID 488919;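 active = mean inhibition above about 50% when retested at one dose, limit read from the data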
Numbers stand for hits; – = inactive; · = not tested or not shown.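 Rule for the calls, unless noted: active = mean inhibition above about 50% in the one-dose retest (limit read from the data); inactive = the rest.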

SMILES	SENP8 block-1	SENP7 block	SENP8 block-2	SENP6 block	HSP90 inh	SENP8 conf	SENP6 conf	SENP7 conf	Casp3 select	SENP luc ctr
O=C(Nc1ccc(S(=O)(=O)Nc2ncccn2)cc1)C1=NN(c2ccccc2)C(=O)CC1	–	–	–	–	–	·	·	·	·	·
O=C(CSc1ncccc1C(=O)O)c1ccccc1	–	–	–	–	–	·	·	·	·	·
CS(=O)(=O)N1CCN(c2ccc(NC(=O)C(c3ccccc3)c3ccccc3)cc2)CC1	–	–	–	–	–	·	·	·	·	·
Cn1c(CNC(=O)c2ccccc2F)nnc1SCCOc1ccccc1	–	–	–	–	–	·	·	·	·	·
O=[N+]([O-])c1ccc(O)c(/C=N/NC(=S)Nc2ccc(Cl)cc2Cl)c1	–	57	88	94	–	77	85	55	–	–
CC(=O)Nc1ccc(NC(=O)CSc2nnc(NC(=O)c3cccc(F)c3)s2)cc1	–	52	68	77	–	62	70	91	82	–
O=c1[nH]cnc2c1C(c1ccccc1[N+](=O)[O-])c1c(nc[nH]c1=O)O2	–	–	–	–	–	·	·	·	·	·
CCCCc1nnc(NC(=O)CC(=O)Nc2ccccc2C(=O)O)s1	–	–	–	–	–	·	·	·	·	·
N/C(=N\OC(=O)c1ccco1)c1ccccc1	–	81	82	88	–	74	75	95	90	76
N#CC(Cc1cccs1)c1nc2ccccc2[nH]1 (configuration not stated)	–	·	·	·	·	·	·	·	·	·
CN1c2ccsc2C(O)=C(C(=S)Nc2ccc(F)c(Cl)c2)S1(=O)=O	–	–	–	61	–	–	–	–	–	–
Cc1cccc(N2C(=O)CC(N3CCN(Cc4ccc5c(c4)OCO5)CC3)C2=O)c1 (configuration not stated)	–	–	–	–	–	·	·	·	·	·
CCC(CO)Nc1ncnc2c1cnn2-c1ccc(OC)cc1 (configuration not stated)	–	–	–	–	–	·	·	·	·	·
O=C(CSCc1ccccc1)Nc1ccc(F)c(F)c1	–	–	–	–	–	·	·	·	·	·
Cc1cc2c(cc1C)CN(c1ccccc1)C2	–	–	56.7	59.0	–	50.9	–	79.4	79.1	69.7
Cc1noc(N)c1C(=O)Nc1ccc(C(C)(C)C)cc1	–	85.5	68.6	–	–	–	80.3	96.3	80.4	79.9
O=C(O/N=C1/CCSc2ccccc21)c1ccc(F)cc1	–	87	–	–	–	73	92	89	79	–
COc1ccc(/C=N/N2CCN(c3ccccc3)CC2)cc1Br	–	58.2	–	–	–	–	–	–	–	–
O=C(CN1C(=O)C2(OCCCO2)c2ccccc21)NCc1ccccc1	–	52	–	–	–	–	–	–	–	–
COC(=O)c1ccc(/C=C2/SC(=S)N(CCCC(=O)Nc3ccccn3)C2=O)cc1	–	–	–	–	–	·	·	·	·	·
O=C(c1ccc(-c2nnc(-c3ccccc3)o2)cc1)N1CCCCCC1	–	93	88	96	–	–	–	60	69	–
Cc1ccc(CCNC(=O)C2CCCN(C(=O)c3cc4sccc4n3C)C2)cc1 (configuration not stated)	–	–	–	–	–	·	·	·	·	·
COc1ccc(-c2cc(C(=O)Nc3cccc(Cl)c3)no2)cc1	–	78	–	–	–	–	–	–	–	–
O=C(/C=C/c1ccc(OC2CSC2)cc1)c1ccccc1	–	55	54	–	–	–	–	–	–	–
O=C(Nc1cc([N+](=O)[O-])ccc1O)c1cccc([N+](=O)[O-])c1	–	67	69	83	–	85	83	97	86	70
SMILES	SENP8 block-1	SENP7 block	SENP8 block-2	SENP6 block	HSP90 inh	SENP8 conf	SENP6 conf	SENP7 conf	Casp3 select	SENP luc ctr
Cc1cc(=O)oc2cc(OCC(=O)NCCc3c[nH]c4ccc(F)cc34)ccc12	–	–	–	–	–	·	·	·	·	·
CSc1nc2sc3c(c2c(=O)n1C)CCC(C)C3 (configuration not stated)	–	50	–	63	–	–	–	–	–	–
CCc1ccc(NC(=O)CSc2ccccn2)cc1	–	–	–	–	–	·	·	·	·	·
CCOc1ccc(NC(=O)Nc2ccon2)cc1	–	54	–	55	–	–	–	67	74	–
O=C(c1ccc(C(=O)N2CCCc3ccccc32)s1)N1CCCc2ccccc21	–	–	–	–	–	·	·	·	·	·
O=C(O)c1cccc(N/N=C/c2ccc(F)c(F)c2)c1	–	–	94	101	–	99	99	102	86	98
CC(Nc1ccc2ccccc2c1)C(=O)N/N=C/c1ccncc1 (configuration not stated)	–	–	–	56.2	·	–	–	–	–	–
Cc1nc2sc(-c3ccccc3)nn2c(=O)c1Br	–	73	60	75	–	–	–	–	61	–
O=C(COC(=O)c1ccccc1SCC(=O)NC1CCS(=O)(=O)C1)NC1CCS(=O)(=O)C1 (configuration not stated)	–	–	–	–	–	·	·	·	·	·
CCN1CCN(c2nc3ccccc3nc2C(C#N)S(=O)(=O)c2ccc(C)cc2)CC1 (configuration not stated)	–	–	–	–	–	·	·	·	·	·
COc1ccccc1/C=N/Nc1nccnc1Cl	–	90.8	85.2	90.2	–	86.1	84.8	98.5	95.3	89.3
Oc1ccccc1-c1cc(-c2cccc(F)c2)n[nH]1	–	88.0	88.3	92.9	–	95.0	95.1	100.1	64.4	73.6
O=C1CCCN1CCC(=O)N1CCCC(Nc2ccc(F)cc2)C1 (configuration not stated)	–	–	–	–	–	·	·	·	·	·
COc1cc(OC)cc(C(=O)Nc2ccc3nc4n(c(=O)c3c2)CCCCC4)c1	–	83	80	81	–	87	86	98	88	55
CCC(=O)OCCNc1cc(Sc2nc3ccccc3s2)c2nonc2c1[N+](=O)[O-]	60	–	–	72	–	–	–	–	–	–
Cc1ccc(C(=O)NC2=NCCS2)cc1	·	–	–	–	–	·	·	·	·	·
CCOc1ccc(N2C(N)=NC(N)=NC2(C)C)cc1	–	–	–	–	–	·	·	·	·	·
c1ccc(SCc2nc3ccccc3s2)nc1	–	–	–	60	–	64	61	86	66	57
